# Results filed as inconclusive are left out. The source made the active and inactive calls. Calls come from the whole dose curve; as a rule, active = well fitted cell-killing curve with a large enough effect; inconclusive = small, poorly fitted or top-dose-only effect, or effect the other way; inactive = no such curve, though single readings can be large or run the other way.
# Assay: qHTS of pediatric cancer cell lines to identify multiple opportunities for drug repurposing: Confirmatory screen for NB-EBc1 cells (AID 1347115);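 note: cells exposed to compound for 48 h before the viability read; nearly all actives have a fitted effect of over 45% in size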
# Settings: NB-EBc1 neuroblastoma cells, viability (cytotoxicity); series mostly up to 45.9 µM; activity change, negative = cytotoxic: at the top concentration
# Description: Drug repurposing or repositioning has been offered as a strategy for drug development in oncology programs. This approach has special potential for childhood cancers and other rare or orphan diseases, where the expected return on new drug development has been a disincentive to pharmaceuticals.
# In this project we exploit the poly-pharmacology of drugs to discover new indications via phenotypic screening of a panel of 19 well-characterized cell lines derived from solid tumors seen in children and adolescents. The goal is to identify approved drugs with previously unrecognized anticancer properties that has the potential to reveal new mechanisms and biological processes involved in carcinogenesis or drug resistance. We employed a titration-based paradigm (quantitative high-throughput screening or qHTS), where all compounds were tested at multiple concentrations for their effect on cell viability. Concentration-response curves (CRCs) were derived directly from the primary screen, and both potency and efficacy values were used to identify compounds with robust bioactivity profiles. We screened the NIH Chemical Genomics Center (NCGC) Pharmaceutical Collection (NPC) and Mechanism Interrogation Plate (MIPE) small molecule collections of approved and investigational compounds against these cell lines; and measured metabolically active cells after 48 hours of compound treatment as a proxy for cell viability.
# Assay Submitter: Nathalia J. Martinez, National Center for Advancing Translational Sciences, National Institutes of Health, Rockville, MD, USA; email: natalia.martinez@nih.gov
# [1] Shen, M et al. Quantitative high-throughput phenotypic screening of pediatric cancer cell lines identifies multiple opportunities for drug repurposing. Oncotarget 2017 Dec 19;9(4):4758-4772. PMID 29435139.
# The cells were obtained from University of North Carolina (UNC), Pediatric Preclinical Testing Program (PPT), and Coriell Institute (CI).
# qHTS cell viability assay:
# Cells were assayed in growth media at a density of 500-1,000 cells/well. Five microliters of cells were dispensed into 1,536-well, white, solid-bottom, TC-treated plates (Greiner Bio One) using a multidrop dispenser and incubated at 37 degrees C, 5% CO2, under a humidified atmosphere for 5 hours. Twenty-three nanoliters of compounds and controls (neutral control DMSO or positive control bortezomib at final concentration of 2.3 µM) were subsequently transferred by Kalypsys pintool. For primary screens, the MIPE collection was tested at 11-point dilutions (final concentrations range from 0.78 nM to 46 µM) and the NPC collection at 8-point dilutions (final concentrations range from 0.59 nM to 46 µM). Compounds tested in follow-up screens were assayed at 11-point dilutions. Cells were incubated for 48 hours, followed by addition of 3 µL of CellTiter-Glo (Promega). After a 15 min incubation at room temperature, samples were analyzed for luminescence intensity using a ViewLux High-throughput CCD imager equipped with clear filters.
# % is set by controls: 0 for no effect and ±100 for the full control effect; potency is the fitted concentration of half-maximal effect.
SMILES,"activity change, negative = cytotoxic",Potency
CCCCCCCCC(=O)NCc1ccc(O)c(OC)c1,-6.04% (inactive),
O=C(O)Cc1ccccc1,-2.93% (inactive),
CCc1ccc(C2CCNCC2)cc1,-4.59% (inactive),
CC[n+]1c(-c2ccccc2)c2cc(N)ccc2c2ccc(N)cc21,,5220 nM (active)
C[C@@H]1O[C@@H](O[C@@H]2C=C3CC[C@@H]4[C@H](CC[C@]5(C)[C@@H](c6ccc(=O)oc6)CC[C@]45O)[C@@]3(C)CC2)[C@H](O)[C@H](O)[C@H]1O,,29.3 nM (active)
CC1Sc2c(C(=O)O)c(=O)c3cc(F)c(N4CCNCC4)cc3n21 (configuration not stated),4.41% (inactive),
COc1ccc2c(C(=O)c3ccc(Cl)cc3)c(C)n(CC(=O)O)c2c1,0.417% (inactive),
COC(=O)C1=CCCN(C)C1,6.54% (inactive),
ClC1=C(Cl)C2(Cl)C(CBr)CC1(Cl)C2(Cl)Cl (configuration not stated),0.0491% (inactive),
Cc1ccc([N+](=O)[O-])[c]2c1[O][Hg]2,,2930 nM (active)
CN1[C@@H]2CC[C@H]1CC(OC(=O)c1cc(Cl)cc(Cl)c1)C2 (some centres not stated),-8.99% (inactive),
CN(C)C(=S)SSC(=S)N(C)C,,928 nM (active)
